Experimental data: PubChem BioAssay AID1835 (Johns Hopkins Ion Channel Center, 2009)
Among all 2,400 compounds or so, about 750 (31%) were called active.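 The calls were made as follows: active = median signal gain over dofetilide-blocked control wells reaching their mean plus 3 SD, so readout 1 at least 0; inactive = the rest.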 The list shows a part of the results.

These compounds were tested against Voltage-gated inwardly rectifying potassium channel KCNH2 (Homo sapiens) (UniProt Q12809) (assay: hERG protection against dofetilide inhibition, confirmation, cell-based, thallium flux, duplicate retest, dofetilide IC70 (AID 1835)). Settings: hERG cell line, FluxOR thallium flux, dofetilide-blocked; at 10 µM; stronger effect = higher value.
Chain of Voltage-gated inwardly rectifying potassium channel KCNH2 (Homo sapiens) (Q12809 whole entry, looked up): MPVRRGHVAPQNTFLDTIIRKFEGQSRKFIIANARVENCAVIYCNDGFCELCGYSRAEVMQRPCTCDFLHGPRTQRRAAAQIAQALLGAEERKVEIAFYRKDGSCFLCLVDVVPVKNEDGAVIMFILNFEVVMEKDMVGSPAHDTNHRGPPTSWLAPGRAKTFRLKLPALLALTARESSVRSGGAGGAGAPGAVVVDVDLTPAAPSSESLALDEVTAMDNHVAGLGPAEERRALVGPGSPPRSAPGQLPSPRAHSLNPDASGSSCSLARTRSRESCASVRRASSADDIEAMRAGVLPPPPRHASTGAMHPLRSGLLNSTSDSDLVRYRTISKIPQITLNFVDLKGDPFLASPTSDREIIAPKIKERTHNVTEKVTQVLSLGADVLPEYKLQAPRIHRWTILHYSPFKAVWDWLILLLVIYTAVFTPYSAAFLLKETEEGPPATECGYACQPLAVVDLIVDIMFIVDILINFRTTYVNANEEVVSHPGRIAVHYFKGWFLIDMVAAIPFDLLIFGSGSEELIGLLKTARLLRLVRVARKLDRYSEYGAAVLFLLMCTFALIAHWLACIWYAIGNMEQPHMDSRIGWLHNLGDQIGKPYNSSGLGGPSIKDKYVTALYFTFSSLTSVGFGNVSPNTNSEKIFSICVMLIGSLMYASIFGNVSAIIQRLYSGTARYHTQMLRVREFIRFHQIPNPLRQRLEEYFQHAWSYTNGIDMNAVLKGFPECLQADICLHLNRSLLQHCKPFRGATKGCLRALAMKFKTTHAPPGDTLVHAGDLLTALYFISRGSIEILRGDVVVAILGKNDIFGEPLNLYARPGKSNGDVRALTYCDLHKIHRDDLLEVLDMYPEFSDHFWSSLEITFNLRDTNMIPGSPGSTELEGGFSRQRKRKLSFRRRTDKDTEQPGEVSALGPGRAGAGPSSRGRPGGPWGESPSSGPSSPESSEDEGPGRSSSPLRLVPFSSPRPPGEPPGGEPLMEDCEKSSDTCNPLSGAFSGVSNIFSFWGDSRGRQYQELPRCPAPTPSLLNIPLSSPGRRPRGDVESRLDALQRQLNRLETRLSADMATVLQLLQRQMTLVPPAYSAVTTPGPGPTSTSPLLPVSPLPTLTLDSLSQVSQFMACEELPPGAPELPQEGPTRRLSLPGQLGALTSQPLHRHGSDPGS
With COc1ccc(NC(=O)COC(=O)c2c(C)noc2C)c(OC)c1 the activity increase over dofetilide control, less the hit threshold was -2% (inactive).
In the case of Cc1nnc2ccc(-c3cccc(NC(=O)c4ccc(Cl)nc4)c3)nn12, the activity increase over dofetilide control, less the hit threshold is reported as -12% (inactive).
In the case of O=C1c2ccccc2C(=O)N1Cc1nc2ccccc2c(=O)n1CCCn1ccnc1, the activity increase over dofetilide control, less the hit threshold is reported as -25% (inactive).
With CCCCC1(O)CC(C(F)(F)F)=NN1C(=O)COc1ccccc1 (configuration not stated) the activity increase over dofetilide control, less the hit threshold was 4% (active).
With CCOC(=O)Cc1csc(NC(=S)NC(=O)C(C)(C)C)n1 the activity increase over dofetilide control, less the hit threshold was 2% (active).
Cc1ccccc1C(=O)NNC(=O)C(=O)Nc1cccc(Cl)c1C was tested, and the activity increase over dofetilide control, less the hit threshold was 27% (active).
With CCOC(=O)c1sc2ncnc(NCC(c3cccs3)N(C)C)c2c1C (configuration not stated) the activity increase over dofetilide control, less the hit threshold was 40% (active).
In the case of COc1ccc(NC(=S)NC(NC(=O)c2cccc3ccccc23)C(Cl)(Cl)Cl)c([N+](=O)[O-])c1 (configuration not stated), the activity increase over dofetilide control, less the hit threshold is reported as -23% (inactive).
With CCc1ccc(C(=O)CSc2nc3ccccc3c(=O)[nH]2)cc1 the activity increase over dofetilide control, less the hit threshold was -16% (inactive).
In the case of COCCNC(=O)C1CC(=O)N(c2ccc(OC)cc2)C1c1ccc(OC)cc1 (configuration not stated), the activity increase over dofetilide control, less the hit threshold is reported as -24% (inactive).
In the case of CCN1C(=O)/C(=C\c2ccc(-c3cccc(C(=O)OC)c3)o2)SC1=Nc1ccc(C(=O)O)cc1, the activity increase over dofetilide control, less the hit threshold is reported as -3% (inactive).
With CCOC(=S)NC(=O)c1sc2ccccc2c1Cl the activity increase over dofetilide control, less the hit threshold was 40% (active).
O=C(c1c(O)c2ccccc2oc1=O)C1CCCCC1 was tested, and the activity increase over dofetilide control, less the hit threshold was -4% (inactive).
Cc1ccc(OC(=O)c2sc3ncn(C)c(=O)c3c2C)cc1 was tested, and the activity increase over dofetilide control, less the hit threshold was -18% (inactive).
With Cc1cccc(/C=N/n2c(COc3ccccc3)n[nH]c2=S)c1 the activity increase over dofetilide control, less the hit threshold was 1% (active).
In the case of Cc1ccc(C)c(NC(=O)C2C3CCCC2C3c2ccccc2)c1 (configuration not stated), the activity increase over dofetilide control, less the hit threshold is reported as -16% (inactive).
For Cc1cc(OCC(=O)Nc2cc(S(=O)(=O)N3CCOCC3)ccc2N2CCCC2)ccc1C(C)C, the activity increase over dofetilide control, less the hit threshold was -7% (inactive).
For O=C(O)Cn1cc(CN2CCOCC2)c2ccccc21, the activity increase over dofetilide control, less the hit threshold was -22% (inactive).
For COc1ccc(C2CC(c3ccc(Cl)cc3Cl)Nc3nc(N)nn32)cc1OC (configuration not stated), the activity increase over dofetilide control, less the hit threshold was -10% (inactive).
For O=C(O)c1ccccc1P(=O)(c1ccccc1)c1ccccc1, the activity increase over dofetilide control, less the hit threshold was -20% (inactive).
For CC(C)(C)c1ccccc1NC(=S)NC1CCCC1, the activity increase over dofetilide control, less the hit threshold was -7% (inactive).
In the case of Cc1cccc(C)c1NC(=O)Cn1cnc2c(=O)n(C)c(=O)n(C)c21, the activity increase over dofetilide control, less the hit threshold is reported as -17% (inactive).
With OCCN1CCN(c2ncnc3c2sc2nc(N4CCOCC4)c4c(c23)CCC4)CC1 the activity increase over dofetilide control, less the hit threshold was -27% (inactive).
For O=C(NC(=S)NNC(=O)[C@H]1C[C@@H]1c1ccccc1)c1cccc(F)c1, the activity increase over dofetilide control, less the hit threshold was -14% (inactive).
CCc1nnc(NS(=O)(=O)c2ccc(NC(=S)NC(=O)/C=C/c3ccc(OC)cc3)cc2)s1 was tested, and the activity increase over dofetilide control, less the hit threshold was -4% (inactive).
With Cn1c(=S)[nH]c2sc3c(c2c1=O)CCC(C(C)(C)C)C3 (configuration not stated) the activity increase over dofetilide control, less the hit threshold was 59% (active).
Cc1ccc(C(=O)n2c(-c3ccccc3)cnc2SCC(=O)Nc2ccc(C)cc2C)cc1 was tested, and the activity increase over dofetilide control, less the hit threshold was -8% (inactive).
In the case of CCCCNC(=O)COC(=O)c1ccc(NC(C)=O)cc1, the activity increase over dofetilide control, less the hit threshold is reported as -18% (inactive).
In the case of Cc1ccc(C(=O)NC(=S)N(C)Cc2ccccc2)cc1, the activity increase over dofetilide control, less the hit threshold is reported as -3% (inactive).
In the case of C=CCN(c1ccc(C(=O)NC(C)C)cc1)S(C)(=O)=O, the activity increase over dofetilide control, less the hit threshold is reported as -10% (inactive).
With CCn1nnnc1SCC(=O)N1c2ccccc2Sc2ccccc21 the activity increase over dofetilide control, less the hit threshold was -17% (inactive).
In the case of Cc1ccc(C(=O)CC(=O)c2ccc(C)cc2O)cc1, the activity increase over dofetilide control, less the hit threshold is reported as -1% (inactive).
With c1ccc(-c2n[nH]c(-c3ccccn3)n2)cc1 the activity increase over dofetilide control, less the hit threshold was 7% (active).
COc1ccc(/C(C)=N/Nc2ccc(C(=O)O)cc2)c(OC)c1 was tested, and the activity increase over dofetilide control, less the hit threshold was -12% (inactive).
With O=C(NC(=S)N1CCN(C/C=C/c2ccccc2)CC1)c1ccc(Cl)nc1 the activity increase over dofetilide control, less the hit threshold was -7% (inactive).
With Cc1cnc(NC(=O)CN2CCN(c3ccccc3F)CC2)s1 the activity increase over dofetilide control, less the hit threshold was -5% (inactive).
For COc1cc(-c2nnc(SCC(=O)O)n2-c2ccccc2)cc(OC)c1OC, the activity increase over dofetilide control, less the hit threshold was -9% (inactive).
Cc1onc(C(=O)N2CCC(C(N)=O)CC2)c1-c1ccccc1Cl was tested, and the activity increase over dofetilide control, less the hit threshold was -17% (inactive).
In the case of CSc1nc2c(c(=O)[nH]1)C(c1ccccc1Cl)CC(=O)N2 (configuration not stated), the activity increase over dofetilide control, less the hit threshold is reported as 17% (active).
With Cc1ccc(C(C)NC(=O)C2CCCC2)cc1C (configuration not stated) the activity increase over dofetilide control, less the hit threshold was 4% (active).
CNC(=O)c1ccc(NC(=O)CN2c3cccc4cccc(c34)S2(=O)=O)cc1 was tested, and the activity increase over dofetilide control, less the hit threshold was 61% (active).
In the case of O=C(c1cc2c(s1)-c1ccccc1OC2)N1CCCC1, the activity increase over dofetilide control, less the hit threshold is reported as 0% (inactive).
With O=C(Nc1cccnc1)c1ccc(COc2cc(Cl)ccc2Cl)o1 the activity increase over dofetilide control, less the hit threshold was 0% (active).
In the case of O=C(CCc1ccccc1)NC(=S)Nc1cc(C(F)(F)F)ccc1N1CCOCC1, the activity increase over dofetilide control, less the hit threshold is reported as -14% (inactive).
In the case of Cc1ccc([N+](=O)[O-])c2c1C(N1CC(C)OC(C)C1)C(C)(C)O2 (configuration not stated), the activity increase over dofetilide control, less the hit threshold is reported as -24% (inactive).
In the case of CC1CCC(n2c(=S)[nH]c3ccccc3c2=O)CC1 (configuration not stated), the activity increase over dofetilide control, less the hit threshold is reported as 22% (active).
For Cc1cc(=O)oc2c3c(cc(OCC(=O)N[C@@H](Cc4ccccc4)C(=O)O)c12)OC(C)(C)CC3, the activity increase over dofetilide control, less the hit threshold was -3% (inactive).
With Cc1cc(C)c(-c2cc(NC(=O)COC(=O)c3ccc(NC(=O)CC#N)cc3)n(-c3ccccc3)n2)cc1C the activity increase over dofetilide control, less the hit threshold was -15% (inactive).
Cc1ccc(NC(=O)CSc2nnc(C3CC3)n2CC2CCCO2)c(C)c1 (configuration not stated) was tested, and the activity increase over dofetilide control, less the hit threshold was -14% (inactive).
For Cc1ccc(C)c2sc(NC(=O)c3nc4ccccc4s3)nc12, the activity increase over dofetilide control, less the hit threshold was 35% (active).
With CCOC(=O)c1ccc(Oc2cc(C)nc(SC)n2)cc1 the activity increase over dofetilide control, less the hit threshold was 10% (active).
In the case of Cn1ncc2c(O/N=C(\N)c3ccc(C(F)(F)F)cc3)ncnc21, the activity increase over dofetilide control, less the hit threshold is reported as -15% (inactive).
With Cc1[nH]n(-c2cccc3ccccc23)c(=O)c1/C=N/c1sc2c(c1C#N)CCC2 the activity increase over dofetilide control, less the hit threshold was 3% (active).
With CCC(C)c1ccccc1NC(=S)NC(=O)c1ccco1 (configuration not stated) the activity increase over dofetilide control, less the hit threshold was 69% (active).
In the case of O=C(/C=C/c1ccccc1Cl)c1ccccc(=O)c1O, the activity increase over dofetilide control, less the hit threshold is reported as 13% (active).
For CCCOc1ccc(-c2c(=O)n(O)c3ccccc3[n+]2[O-])cc1, the activity increase over dofetilide control, less the hit threshold was 51% (active).
In the case of CCCCCCC12CCC(C(=O)O)(CC1)CC2, the activity increase over dofetilide control, less the hit threshold is reported as 14% (active).
O=C(NNC(=O)C12CC3CC(CC(O)(C3)C1)C2)c1ccccc1O was tested, and the activity increase over dofetilide control, less the hit threshold was -4% (inactive).
With Oc1c(Cl)cc(Cl)cc1/C=N/c1nccs1 the activity increase over dofetilide control, less the hit threshold was -11% (inactive).
In the case of CN(C)c1oc(-c2ccccc2)nc1C#N, the activity increase over dofetilide control, less the hit threshold is reported as -17% (inactive).
Cc1cc(OCCN2CCCCCC2)ccc1[N+](=O)[O-] was tested, and the activity increase over dofetilide control, less the hit threshold was -3% (inactive).
In the case of Cc1oc2cc(O)ccc2c(=O)c1N1C(=O)c2ccccc2C1=O, the activity increase over dofetilide control, less the hit threshold is reported as -4% (inactive).
